High-throughput results deposited in PubChem BioAssay by National Center for Advancing Translational Sciences (NCATS).
RECQ1 inh-1: blocks DNA unwinding by human RECQ1; RECQ1 DNA unwinding, red fluorescence kinetic read; Potency, µM (top dose mostly 57.3 µM), for the others: at the highest dose activity, negative = inhibition, most hits filed as inhibitors; AID 2549; P46063; 240,000 compounds, 0.54% hits;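 further: plate controls were vehicle for no effect and no enzyme for full effect; nearly all actives have a fitted effect of over 30% in size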
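RECQ1T1 50 nM; forked duplex (20 bp + 30-nt ss tails) 200 nM, ATP 2 mM final; pH 8.0, 2 mM MgCl2, 2.5 ug/ml poly(dI-dC); 15 min compound preincubation; discontinuous kinetic read over 2 h at RT.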
ERG Ets-DNA blk: ERG Ets/DNA interaction inhibition; P11308; fluorescence polarization, His-ERG Ets domain / labelled DNA; Potency, µM (series often up to 76.9 µM), for inactives: top-dose FP activity, negative = inhibition, hits mostly inhibitors; 370,000 compounds, 0.028% hits; AID 624246; active means well fitted inhibition curve with a large enough effect in the polarisation, with a control signal flat; inconclusive means small, poorly fitted or top-dose-only effect, or effect the other way, or a change in a side signal; inactive means no such curve, though single readings can be large or run the other way; the % refers to the polarisation;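 further: polarization taken with two DNA probes labelled with fluorescein and Texas red; % of control where 0% means no effect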
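His-tagged ERG Ets domain (1 uM in the protein solution; 300mM KCl, 50mM Tris-HCl, 1mM EDTA, 1mM DTT, pH 7.5) received compound, then a probe mix of 5 nM fluorescein-DNA and 100nM Texas-615-DNA. Fluorescence polarization was read for both dyes.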
TRb-SRC2 inh: inhibitors of human thyroid hormone receptor beta-SRC2 interaction; 280,000 compounds, 0.065% hits; AID 1469; TRbeta-SRC2 peptide binding, fluorescence polarization; receptor liganded with 1 µM T3; Potency, µM (top dose mostly 106 µM), inactives show at the highest dose activity change, negative = inhibition, hits mostly inhibitors;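 further: plate controls were bound peptide for no effect and peptide without receptor for full effect; nearly all actives have a fitted effect of over 50% in size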
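Fluorescence polarization of 20 nM Texas Red SRC2 peptide with 0.6 uM human TRb ligand-binding domain, in Tris buffer with 1uM T3 and 5% DMSO. Incubated 5 hr ambient; normalized to unbound and bound controls.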
BLM inh: Bloom syndrome helicase (human) inhibition. P54132. AID 2528. recombinant BLM DNA unwinding, fluorescence dequenching. 350,000 compounds, 0.2% hits. Potency, µM (doses to about 56.1 µM), without a hit: top-dose activity change, negative = inhibition, hits mostly inhibitors;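 further: plate controls were vehicle for no effect and no enzyme for full effect; nearly all actives have a fitted effect of over 35% in size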
GoLoco inh red: blocks human Gai1 binding to RGS12 GoLoco peptide, red readout; Gai1:RGS12 GoLoco peptide FP, rhodamine, 10 min; Potency, µM (highest dose often 61.6 µM), inactives show top-dose activity, negative = inhibition, most hits filed as inhibitors; 230,000 compounds, 0.44% hits; AID 880; active means well fitted inhibition curve with a large enough effect, not every such curve was filed as active; inactive means no such curve, though single readings can be large or run the other way; further: on the % scale 0 is the no-effect control and ±100 the full control effect; nearly all actives have a fitted effect of over 30% in size
TR SRC2 fluor cs: alters Texas Red total fluorescence, flagging assay interference | 280,000 compounds, 0.29% hits | Potency, µM (doses to about 106 µM), without a hit: at the highest dose fluorescence change, negative = quenching | TRb/SRC2 Texas Red total fluorescence interference | AID 1479; active means well fitted curve in either direction with a large enough effect; inconclusive means small, poorly fitted or top-dose-only effect; further: on the % scale 0 is the no-effect control and ±100 the full control effect
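Human TRb ligand-binding domain at 0.6 uM with 20 nM Texas Red SRC2 peptide in Tris buffer containing 1 uM T3 and 5% DMSO, incubated with compound 5 h at ambient temperature. Total fluorescence (555/632 nm) calculated as parallel + 2 × perpendicular.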
RECQ1 conf: confirmation of human RECQ1 helicase inhibitors | Potency, µM (doses to about 229 µM), without a hit: at the highest dose activity change, negative = inhibition, hits mostly inhibitors | 610 compounds, 28% hits | RECQ1 helicase DNA unwinding, fluorescence | AID 2708 | shares compounds with RECQ1 inh-1; further: on the % scale 0 is the no-effect control and ±100 the full control effect; nearly all actives have a fitted effect of over 45% in size
RECQ1 ADP FP: counter-screen for RECQ1 inhibitors: ADP displacement | shares compounds with RECQ1 inh-1 | ADP fluorescence polarization displacement counterscreen | Potency, µM (top dose mostly 228 µM), for inactives: top-dose activity change, negative = inhibition, hits mostly inhibitors | 530 compounds, 27% hits; further: on the % scale 0 is the no-effect control and ±100 the full control effect; nearly all actives have a fitted effect of over 45% in size
RECQ1 inh-2: RECQ1 helicase inhibition confirmed, round 2; recombinant RECQ1 DNA unwinding, red fluorescence; Potency, µM (titrated, usually from 119 µM), for inactives: top-dose activity, negative = inhibition, usual class: inhibitors; shares compounds with RECQ1 inh-1; AID 504841; 1,100 compounds, 15% hits; further: on the % scale 0 is the no-effect control and ±100 the full control effect; nearly all actives have a fitted effect of over 50% in size
* marks the source's active call; other numbers are inactive results; i = inactive; ? = inconclusive; · = no result given; [ ] = remark or other dose. A selection: hits, their analogues and other compounds. The true share with any hit is near 0.71%. Unless noted, the call rests on the fitted dose curve; in most records, active means well fitted curve in the direction sought with a large enough effect; inconclusive means small, poorly fitted or top-dose-only effect, or another doubt; inactive means no such curve, though single readings can be large; an effect the other way counts as inactive or inconclusive. Potency means the concentration at half of the fitted maximal effect.

SMILES	RECQ1 inh-1	ERG Ets-DNA blk	TRb-SRC2 inh	BLM inh	GoLoco inh red	TR SRC2 fluor cs	RECQ1 inh-2	others
O=C(COC(=O)CCC(=O)c1ccc(Cl)cc1)NCc1ccco1	?	-6%	-13%	2%	11%	-2%	?
O=C(O)/C=C\C(=O)Nc1cccc2c1-c1ccccc1C2=O	·	·	·	·	-3%[14.2 µM]	·	·
O=C(Nc1ccccc1)c1cn(-c2ccccc2)nc1-c1ccccc1	·	-9%	-10%	-6%	·	-1%	·
Cn1c(O)c(C2=c3ccccc3=NC2=O)[nH]c1=S	5%	1%	5%	1%	9%	-7%	·
COC(CC(=O)NNC(=S)Nc1ccc(Cl)cc1)OC	-2%	3%	7%	1%	1%	3%	·
O=C(Cn1nc(C(=O)O)c2ccccc2c1=O)Nc1ccc2c(c1)C(=O)c1ccccc1C2=O	i	·	-3%	-8%	1%	0%	·	RECQ1 conf=?;RECQ1 ADP FP=112µM*
CCCc1cc(=O)[nH]c(SCC(=O)N2N=C(c3ccc(Cl)cc3)CC2c2ccco2)n1 (configuration not stated)	7%	·	-1%	-5%	59%	-1%	·
Cn1c(=O)c(=O)n(C)c2cc(N3CCCC3)c(NC(=O)c3ccc(C(C)(C)C)cc3)cc21	·	3%	-3%	-3%	·	1%	·
O=S(=O)(Nc1nc2ccccc2nc1Nc1cccc(S(=O)(=O)N2CCCCC2)c1)c1ccccc1	?	1%	14%	-19%	-12%	-5%	?
O=C(c1ccco1)N(CCC(c1ccccc1)c1ccco1)Cc1ccccc1 (configuration not stated)	11µM*	3%	3%	-25%	8%	0%	45µM*	RECQ1 conf=?;RECQ1 ADP FP=20%[91.9 µM]
COc1cccc(=O)c2c(C)n(-c3cc(C)cc(C)c3)c(C)c12	-10%	-13%	4%	-8%	0%	-7%	·
O=C(/C=C/c1ccccc1)NCCc1ccccc1	18µM*	-4%	0%	-20%	-2%	-2%	?	RECQ1 conf=11%[114 µM];RECQ1 ADP FP=?
COc1ccc(Cc2nc(C(=O)Nc3ccc(Cl)cc3)cs2)cc1	-10%	-1%	-14%	-7%	-1%	0%	·
C/C(CCC(=O)OC[C@@H]1O[C@H](C#Cc2ccccc2)C=C[C@@H]1Oc1ccc(C)cc1)=N/O[C@@H](C)c1cn([C@H]2COC[C@H]2O)nn1	-4%[11.5 µM]	·	-1%[11.2 µM]	-4%[12.4 µM]	·	1%[11.2 µM]	·
COc1cc(C(=O)NC(=S)Nc2ccc(N3CCCC3)cc2)cc(OC)c1OC	?	-11%	3%	-3%	·	-4%	-10%
N=C1/C(=C\c2coc3ccc(O)cc3c2=O)C(=O)N=C2SC=CN12	25µM*	60%	14%	-28%	130%	-2%	56µM*
COc1ccc2c(c1)CCc1c(C(=O)N(C)c3ccccc3)noc1-2	4.5µM*	-2%	-3%	-3%	2%	3%	-12%	RECQ1 conf=6%[114 µM];RECQ1 ADP FP=?
CC1CC1C(=O)Nc1nc(-c2cccs2)c(-c2cccs2)s1 (configuration not stated)	32µM*	0%	5%[53 µM]	?	-9%	-2%[53 µM]	?
O=C(COC(=O)c1cccc(S(=O)(=O)N2CCN(c3ccccc3)CC2)c1)NCc1ccco1	35µM*	-10%	14%	18µM*	9%	-4%	?
COc1ccc(C(=O)Nc2ccc(S(=O)(=O)N3CCCC3)cc2)cc1	i	24%	1%	-4%	-1%	0%	·
COCCn1c(N)c(C(=O)NCC2CCCO2)c2nc3ccccc3nc21 (configuration not stated)	?	-1%	?	?	10%	-4%	-10%
O=C(NC(=S)Nc1cccc(S(=O)(=O)NC2=NCCC2)c1)c1cc(-c2ccco2)nc2ccccc12	-21%	11%	6%	?	10%	-3%	·
N=C1/C(=C\c2ccc(-c3cccc(C(=O)O)c3)o2)C(=O)N=C2SC=C(c3ccccc3)N12	?	-6%	7%	-24%	40%	-26%	?
O=C(O)CCCCCn1c(SCc2cc(=O)n3cc(Cl)ccc3n2)nc2ccsc2c1=O	-1%	4%	-4%	-6%	2%	-3%	·	RECQ1 conf=?;RECQ1 ADP FP=?
Cc1ccc(S(=O)(=O)/N=C/c2c(O)ccc3ccccc23)cc1	·	18%	·	-7%	·	·	·
SMILES	RECQ1 inh-1	ERG Ets-DNA blk	TRb-SRC2 inh	BLM inh	GoLoco inh red	TR SRC2 fluor cs	RECQ1 inh-2	others
CCC1(CC)NC(=O)N(CC(=O)Nc2sc3c(c2C(N)=O)CCC3)C1=O	22µM*	13%	-8%	-19%	93%	-5%	?	RECQ1 conf=45µM*;RECQ1 ADP FP=?
COc1ccc(NC(=O)c2csc(Cc3ccc(Cl)cc3)n2)cc1	?	-10%	1%	-10%	-10%	-1%	-48%
COc1ccc(S(=O)(=O)/N=C2/NC(=O)/C(=C/c3ccco3)S2)cc1	?	·	12%	5%	28%	?	-27%
O=C(/C=C/c1ccco1)Nc1ccc(C(=O)N2CCOCC2)cc1	?	0%	-1%	-16%	11%	0%	-28%
N#CC(C#N)=C1NC2(CCCCC2)Cc2ccccc21	-9%	12%	-2%	1%	-2%	-5%	·
Cc1ccccc1Nc1oc(-c2ccccc2)nc1-c1ccccc1F	-5%	·	8%	0%	-2%	-1%	·
CCc1ccc(-n2c(SCC(=O)N3Cc4ccccc4CC3C(=O)O)nnc2-c2ccncc2)cc1 (configuration not stated)	i	9%	-2%	0%	-11%	2%	·	RECQ1 conf=20%;RECQ1 ADP FP=-6%
COc1ccc(-n2c(O)c(/C=N/NS(=O)(=O)c3ccc(C)cc3)c3ccccc3c2=O)cc1OC	10µM*	121%	14%	-4%	-166%	15%	?
O=c1c2ccccc2sc2ccccc12	·	-6%	·	·	·	·	·
